Laboratory results reported in PubChem BioAssay AID1851 (National Center for Advancing Translational Sciences (NCATS), 2009).
The campaign covered roughly 16,000 compounds. About 2,600 (16%) were called active. Inconclusive results (about 20%) are left out. These entries were drawn from the full list. A number with no mark means an inactive call. Calls follow the shape of the dose curve; as a rule, active = well fitted curve in the direction sought with a large enough effect; inconclusive = small, poorly fitted or top-dose-only effect, or effect the other way; inactive = no such curve, though single readings can be large or run the other way.

These compounds were tested against Cytochrome P450 2D6 (Homo sapiens) (UniProt P10635) (assay: Cytochrome panel assay with activity outcomes). Conditions: recombinant CYP, pro-luciferin dealkylation, luminescence, p450-cyp2d6; series mostly up to 57.1 µM; activity, negative = inhibition: at the top concentration.
% is scaled to controls: 0 for no effect and ±100 for the full control effect.

Cytochrome P450 2D6 (Homo sapiens), sequence (P10635 whole entry, looked up): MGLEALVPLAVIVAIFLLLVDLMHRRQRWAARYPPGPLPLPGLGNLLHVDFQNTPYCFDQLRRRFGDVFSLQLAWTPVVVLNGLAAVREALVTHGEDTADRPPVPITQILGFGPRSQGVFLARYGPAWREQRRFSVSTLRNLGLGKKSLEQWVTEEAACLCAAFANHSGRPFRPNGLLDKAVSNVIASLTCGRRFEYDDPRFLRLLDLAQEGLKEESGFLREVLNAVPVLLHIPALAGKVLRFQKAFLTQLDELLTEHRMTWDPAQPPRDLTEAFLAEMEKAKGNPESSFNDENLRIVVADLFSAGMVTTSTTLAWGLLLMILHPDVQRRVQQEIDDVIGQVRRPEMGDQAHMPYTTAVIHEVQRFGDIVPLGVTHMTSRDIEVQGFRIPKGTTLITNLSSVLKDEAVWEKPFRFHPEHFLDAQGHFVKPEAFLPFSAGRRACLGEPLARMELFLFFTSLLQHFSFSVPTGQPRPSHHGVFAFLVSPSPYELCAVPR

SMILES	activity, negative = inhibition	AC50
CCOc1ccc(NC(=S)NC(=O)/C=C/c2ccc(OC)c(OC)c2)c([N+](=O)[O-])c1	11.2%	–
Cc1cnc(CNc2cc(-c3cccc(C#N)c3)ncn2)cn1	4.2%	–
Cc1ccc(C)c(NC(=O)C2CC3c4ccccc4C2c2ccccc23)c1 (stereo unspecified)	–	0.2 µM (active)
CCOC(=O)c1cc(C#N)c(Oc2ccccc2OC)nc1-c1ccccc1	0.22%	–
N#CCCn1cc(/C=N/O)c(-c2ccc(Cl)cc2)n1	-23.4%	–
CCN(CC)c1nc(Nc2ccccc2)nc(Oc2ccc(C(=O)OC)cc2)n1	-6.17%	–
CCOc1ccc(N(C(C)C(=O)NC(C)CC)S(C)(=O)=O)cc1 (stereo unspecified)	-68.4%	–
Cc1nc(SCC(=O)c2ccc(F)cc2)c([N+](=O)[O-])[nH]1	–	10 µM (active)
O=c1c2c(-c3ccc(Cl)cc3)csc2nc2n1CCC2	-19.4%	–
CCCCCCCCC(=O)N/N=C/c1ccccn1	-37.8%	–
O=C(CN1C(=O)NC2(CCCC2)C1=O)NCCC1=CCCCC1	5.39%	–
O=c1oc2ccccc2cc1-c1csc(NN=C2CCCCC2)n1	–	2.82 µM (active)
COc1cccc(NC(=S)NN2CCN(C)CC2)c1	-18.7%	–
C=C1C=C(Br)C2(OCCCO2)[C@H]2OC12 (stereo partly specified)	3.88% [at 11.4 µM]	–
Nc1nc(Cl)nc2c1ncn2[C@@H]1O[C@@H](COP(=O)(O)OP(=O)(O)OP(=O)(O)O)[C@@H](O)[C@H]1O	-0.437%	–
CCCC(=O)NC(Nc1ccccc1F)C(Cl)(Cl)Cl (stereo unspecified)	-14.8%	–
CCOC(=O)CSC1=C(C#N)C(C)C2=C(CCCC2=O)N1 (stereo unspecified)	-12.6%	–
Cc1nn(-c2ccc(F)cc2)c(C)c1NS(=O)(=O)c1ccc2ccccc2c1	–	11.2 µM (active)
COc1ccc(CNc2ncnc3ccc(-c4ccccc4C#N)cc23)c(OC)c1	-8.39%	–
COc1ccc(N2C(=O)NC3CC2(C)Oc2ccccc23)cc1OC (stereo unspecified)	-0.582%	–
CSC1=C(C#N)C(c2ccccc2Cl)C2=C(N1)c1ccccc1C2=O (stereo unspecified)	-20.8%	–
Cc1ccc(C(=O)N/N=C\c2ccc[nH]2)cc1[N+](=O)[O-]	-6.03%	–

SMILES	activity, negative = inhibition	AC50
Cc1cc2nc(SCCOC(=O)Nc3ccc(Cl)cc3)nc(C)c2cc1C	–	8.91 µM (active)
COC(=O)c1cc(NC(=O)/C=C/c2ccc3c(c2)OCO3)cc(C(=O)OC)c1	-15.2%	–
COc1ccc(NC(=O)c2cc(C(C)C)on2)cc1OC	-22.8%	–
Cc1cc(-c2cccs2)nc(-n2cccc2)n1	–	14.1 µM (active)
CCCCSc1nnc(-c2ccc(C)cc2)n1C	-29.4%	–
COc1ccc(-n2c(=O)c(-c3cccs3)nc3cnc(Oc4ccccc4)nc32)cc1	-0.534%	–
Cc1nonc1NC(=O)OCCN1CCOC1=O	-3.81%	–
Cc1ccc(NC(=O)CCC(=O)NNS(=O)(=O)c2ccccc2)c(C)c1	-2.14%	–
O=C(O)[C@H]1CCCN(CCC=C(c2ccccc2)c2ccccc2)C1	-4.61%	–
CN(C)Cc1ccc(O)c(CN(C)C)n1	2.9% [at 11.4 µM]	–
COc1ccc(-c2cc(C(F)(F)F)nc(SCc3cccc(C(=O)O)c3)n2)cc1	22.7%	–
CCC(=O)N1CCc2cc(S(=O)(=O)NC(C(=O)NCc3ccc(F)cc3)C(C)C)ccc21 (stereo unspecified)	0.907%	–
C[C@@]1(C(=O)O)NCCc2cc(O)c(O)cc21	-7.56%	–
Cn1c(=O)c(-c2cccc(Cl)c2)nc2cncnc21	-7.08%	–
CCCc1cc(=O)oc2cc(OCc3cc(OC)c(OC)c(OC)c3)c(Cl)cc12	-0.725%	–
CC(C)[C@@H]1[C@H]2CC[C@H](C2)[C@H]1N	3.78%	–
Cc1cccc(C)c1NC(=O)CS(=O)CC(=O)Nc1ccc(F)cc1F (stereo unspecified)	-20.9%	–
O=C(O)NCc1ccccc1 (tested in a mixture with another compound)	–	3.98 µM (active)
CCC(=O)N[C@@H]1Cc2ccccc2[C@@H](c2ccccc2)C1	-2.56%	–
CC(=O)OCC(=O)[C@@]1(O)[C@H](C)C[C@@H]2[C@H]3CCC4=CC(=O)C=C[C@]4(C)[C@]3(F)[C@@H](O)C[C@@]21C	5.29% [at 25.6 µM]	–
COc1ccc(COC(=O)N/N=C2/C[C@@H](O)[C@@H](O)[C@@H]3[C@@H]4C(=O)N(C(C)(C)C)C(=O)[C@H]4CC[C@@H]23)cc1	12.5% [at 11.4 µM]	–
CN(C)c1ccc(-c2nc(N(C)C)c3ccccc3n2)cc1	–	7.94 µM (active)

SMILES	activity, negative = inhibition	AC50
CCn1c(SCC(=O)Nc2sc3c(c2C(N)=O)CCC(C)C3)nnc1-c1ccco1 (stereo unspecified)	6.66%	–
COCc1nnc(NC(=O)CSc2ccc(C)cc2)s1	-19.3%	–
CCCS(=O)(=O)N1CCCC(C(=O)NCC2CCCO2)C1 (stereo unspecified)	-2.53%	–
Cc1cc(N2CCOCC2)ncc1[N+](=O)[O-]	-3.47%	–
COc1ccc(Cc2nnc(NC(=O)CSc3ccc(C)cc3)s2)cc1OC	-12%	–
CCC/C=C(\CCC)C(NS(=O)(=O)c1ccc(C(F)(F)F)cc1)c1ccc(C(=O)OC)cc1 (stereo unspecified)	2.44%	–
OCCCNc1ncnc2[nH]ncc12	15.1% [at 11.4 µM]	–
N#Cc1nc(-c2cccs2)oc1NCc1ccccc1	–	4.47 µM (active)
CSC(=NC#N)N1CCN(c2ccc(Cl)cc2)CC1	–	0.316 µM (active)
S=c1[nH]nc(-c2ccncc2)n1CC1CCCO1 (stereo unspecified)	5.32%	–
CC(C)(CO[C@H]1C[C@H]2CC[C@@]1(C)C2(C)C)[N+](=O)[O-]	11.9% [at 11.4 µM]	–
O=C(O)c1ccc(C(=O)O)c(C(=O)O)c1.[NH-][C@@H]1CCCC[C@@H]1[NH-].[Pt]	7.05% [at 11.4 µM]	–
Nc1cccc2cc(S(=O)(=O)Nc3ccc(C(=O)O)cc3)ccc12	4.25% [at 11.4 µM]	–
C[N+]1(C)C[C@@H](O)C[C@@H]1C(=O)[O-]	3.69% [at 25.6 µM]	–
COc1ccccc1NC(=O)N1CCCC1C(=O)NCc1ccc2c(c1)OCO2 (stereo unspecified)	–	14.1 µM (active)
COc1cccc(-c2[nH]nc3c2C(c2ccsc2)C(C#N)=C(N)O3)c1 (stereo unspecified)	-20.1%	–
O=C1CN(c2nc(-c3ccccc3)c3cc(Br)ccc3n2)c2ccccc2N1	-28.2%	–
CCCN=C(N)NCCC[C@H](N)C(=O)O	–	7.94 µM (active)
CCC/C=C(\CCC)C(NC(=O)c1cccs1)c1ccc(C(=O)OC)cc1 (stereo unspecified)	-6%	–
N[C@@H](Cc1ccccc1)C(=O)O	4.66% [at 11.4 µM]	–
CC(=O)Nc1cccc(N2C(=O)CCC2=O)c1	7.17%	–
Cc1ccc(C(=O)NC2CCCCCC2)cc1N1CCCC1=O	-11.6%	–
